# Experimental data published in ChEMBL document CHEMBL3988442, “University of Dundee, Small-Polar-MMV Screening Library” (2021).
# For some of these results: Results with a measured potency or affinity are listed apart.
# Assays:
# Design in all cases: scale not given: direction of the effect not stated beside the values
# [1] = biological target: Protein translocase subunit SecA (Escherichia coli (strain K12)) (UniProt P10408); experiment: Assay to Identify E. coli SecA ATPase Inhibitors; assay type: functional; details: 30 µM
# [2] = biological target: T1, Ubiquitin-activating enzyme e1, putative (Leishmania donovani (strain BPK282A1)) (UniProt E9BSI1); experiment: Leishmania donovani Ubiquitin Activating Enzyme (LdE1); assay type: functional; details: 30 µM
# T1 sequence (whole entry): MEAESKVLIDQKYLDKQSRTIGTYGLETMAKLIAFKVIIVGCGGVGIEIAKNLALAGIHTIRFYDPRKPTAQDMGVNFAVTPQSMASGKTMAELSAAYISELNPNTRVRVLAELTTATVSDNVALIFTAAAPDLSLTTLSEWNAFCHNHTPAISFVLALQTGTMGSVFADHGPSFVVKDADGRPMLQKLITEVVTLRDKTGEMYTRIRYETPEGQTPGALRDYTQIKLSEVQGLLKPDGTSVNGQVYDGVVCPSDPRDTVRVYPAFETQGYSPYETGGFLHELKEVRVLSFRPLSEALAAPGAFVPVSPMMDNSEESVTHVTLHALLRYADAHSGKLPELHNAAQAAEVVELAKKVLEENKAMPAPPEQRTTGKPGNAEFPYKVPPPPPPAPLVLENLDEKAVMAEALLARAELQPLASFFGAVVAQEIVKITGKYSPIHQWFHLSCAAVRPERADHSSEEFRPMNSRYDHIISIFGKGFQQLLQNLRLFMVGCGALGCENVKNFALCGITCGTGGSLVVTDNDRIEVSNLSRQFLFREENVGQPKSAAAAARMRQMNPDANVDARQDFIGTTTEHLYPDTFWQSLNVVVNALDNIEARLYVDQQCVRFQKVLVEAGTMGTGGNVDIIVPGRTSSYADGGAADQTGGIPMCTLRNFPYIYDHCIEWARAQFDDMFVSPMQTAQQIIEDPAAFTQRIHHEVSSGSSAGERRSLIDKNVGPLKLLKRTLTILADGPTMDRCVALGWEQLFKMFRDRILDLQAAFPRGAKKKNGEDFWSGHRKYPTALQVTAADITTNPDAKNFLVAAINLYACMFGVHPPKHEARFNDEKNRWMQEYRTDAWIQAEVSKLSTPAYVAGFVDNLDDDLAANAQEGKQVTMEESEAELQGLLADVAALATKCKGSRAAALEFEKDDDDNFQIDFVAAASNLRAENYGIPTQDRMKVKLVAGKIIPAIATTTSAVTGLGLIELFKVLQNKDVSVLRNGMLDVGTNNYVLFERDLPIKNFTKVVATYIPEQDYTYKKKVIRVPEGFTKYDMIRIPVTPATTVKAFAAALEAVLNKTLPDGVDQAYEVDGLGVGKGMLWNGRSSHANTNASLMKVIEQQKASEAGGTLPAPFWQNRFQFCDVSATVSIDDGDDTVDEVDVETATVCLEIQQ
# [3] = biological target: AMP-activated protein kinase, AMPK (Homo sapiens) (UniProt P54646+O43741+P54619+Q9UGJ0+Q9Y478+Q13131+Q9UGI9); experiment: AMP-dependent Kinase enzyme assay. An in vitro enzyme assay that detects ADP turnover that is directly proportional to AMPK activity. This uses naive AMPK that is activated during the assay with MK-8722; assay type: functional; details: 30 µM
# [4] = biological target: Sialic acid-binding Ig-like lectin 9 (Homo sapiens) (UniProt Q9Y336); experiment: Hs-Siglec9 ALPHAscreen SOP 20170721; details: 10 µM
# [5] = system: Trypanosoma cruzi; experiment: Trypanosoma cruzi phosphomannomutase and mannose-1-phosphate guanylyltransferase assay; assay type: functional; details: 10 µM
# [6] = biological target: T2, Arginase-2, mitochondrial (Homo sapiens) (UniProt P78540); experiment: in vitro enzyme assay to detect the production of urea directly proportional to the activity of Arginase II; assay type: functional; details: 33.3 µM; also: in the data most compounds retested in dose-response had high values
# T2 sequence (whole entry): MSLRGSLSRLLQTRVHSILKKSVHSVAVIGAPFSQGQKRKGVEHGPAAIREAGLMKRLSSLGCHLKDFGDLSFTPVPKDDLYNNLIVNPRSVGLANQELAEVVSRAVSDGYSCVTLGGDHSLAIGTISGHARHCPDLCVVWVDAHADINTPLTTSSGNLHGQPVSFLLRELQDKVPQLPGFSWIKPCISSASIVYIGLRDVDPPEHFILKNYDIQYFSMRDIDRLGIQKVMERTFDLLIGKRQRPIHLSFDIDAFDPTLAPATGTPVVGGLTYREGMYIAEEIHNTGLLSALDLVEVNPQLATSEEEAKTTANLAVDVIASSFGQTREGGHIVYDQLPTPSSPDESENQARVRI
# [7] = biological target: T3, Proteasome subunit beta (Trypanosoma cruzi) (UniProt O96673); experiment: Trypanosoma cruzi proteasome chymotrypsin-like activity (TcProtChymo) assay.; also: in the data most compounds retested in dose-response had high values; assay type: functional; details: 9.37 µM
# T3 sequence (whole entry): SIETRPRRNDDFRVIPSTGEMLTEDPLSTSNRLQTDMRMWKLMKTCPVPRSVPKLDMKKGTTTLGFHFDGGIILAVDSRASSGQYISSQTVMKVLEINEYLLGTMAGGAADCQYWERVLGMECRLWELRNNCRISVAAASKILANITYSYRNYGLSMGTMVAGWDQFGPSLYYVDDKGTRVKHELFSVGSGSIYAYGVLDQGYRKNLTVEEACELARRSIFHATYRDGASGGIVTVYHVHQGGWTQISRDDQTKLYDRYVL
# [8] = organism: Homo sapiens; experiment: To identify inhibition of the IFN signalling (Jak-Stat) pathway via expression of an eGFP reporter gene under the control of an IFN-stimulated response element (ISRE) containing MxA promoter.; assay type: functional; details: 30 µM
# [9] = biological target: T4, Tyrosyl-tRNA synthetase, putative (Trypanosoma cruzi (strain CL Brener)) (UniProt Q4DSP6); experiment: Trypanosoma cruzi tyrosyl tRNA synthetase (TcYRS) _High Tyrosine SOP; assay type: functional; details: 30 µM; also: in the data most compounds retested in dose-response had high values
# T4 sequence (whole entry): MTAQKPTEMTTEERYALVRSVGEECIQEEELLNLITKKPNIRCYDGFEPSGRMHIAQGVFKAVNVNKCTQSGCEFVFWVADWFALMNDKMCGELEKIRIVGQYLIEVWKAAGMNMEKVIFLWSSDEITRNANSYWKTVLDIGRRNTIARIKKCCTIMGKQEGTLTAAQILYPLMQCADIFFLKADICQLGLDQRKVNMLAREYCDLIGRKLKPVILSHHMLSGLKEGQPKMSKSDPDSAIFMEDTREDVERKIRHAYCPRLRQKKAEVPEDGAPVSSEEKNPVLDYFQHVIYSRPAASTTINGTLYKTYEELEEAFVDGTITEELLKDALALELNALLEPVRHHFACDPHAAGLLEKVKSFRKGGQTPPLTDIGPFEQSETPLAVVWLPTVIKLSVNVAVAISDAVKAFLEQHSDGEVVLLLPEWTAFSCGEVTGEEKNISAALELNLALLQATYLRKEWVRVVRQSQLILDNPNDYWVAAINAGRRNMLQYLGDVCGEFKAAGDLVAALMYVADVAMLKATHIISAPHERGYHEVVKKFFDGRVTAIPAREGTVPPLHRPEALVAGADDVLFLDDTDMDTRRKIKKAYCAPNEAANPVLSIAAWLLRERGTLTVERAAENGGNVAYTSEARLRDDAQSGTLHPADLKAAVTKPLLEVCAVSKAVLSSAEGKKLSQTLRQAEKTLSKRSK
# [10] = biological target: T4, Tyrosyl-tRNA synthetase, putative (Trypanosoma cruzi (strain CL Brener)); experiment: Trypanosoma cruzi tyrosyl tRNA synthetase (TcYRS) SOP; assay type: functional; details: 30 µM
# [11] = biological target: Chromo domain-containing protein 1 (Saccharomyces cerevisiae (strain ATCC 204508 / S288c) (Baker's yeast)) (UniProt P32657); experiment: ScCHD-1 Enzyme Inhibition Assay; assay type: functional; details: 30 µM; also: in the data most compounds retested in dose-response had high values
# Chromo domain-containing protein 1 (Saccharomyces cerevisiae (strain ATCC 204508 / S288c) (Baker's yeast)), sequence (P32657 whole entry, the tested form may be a part): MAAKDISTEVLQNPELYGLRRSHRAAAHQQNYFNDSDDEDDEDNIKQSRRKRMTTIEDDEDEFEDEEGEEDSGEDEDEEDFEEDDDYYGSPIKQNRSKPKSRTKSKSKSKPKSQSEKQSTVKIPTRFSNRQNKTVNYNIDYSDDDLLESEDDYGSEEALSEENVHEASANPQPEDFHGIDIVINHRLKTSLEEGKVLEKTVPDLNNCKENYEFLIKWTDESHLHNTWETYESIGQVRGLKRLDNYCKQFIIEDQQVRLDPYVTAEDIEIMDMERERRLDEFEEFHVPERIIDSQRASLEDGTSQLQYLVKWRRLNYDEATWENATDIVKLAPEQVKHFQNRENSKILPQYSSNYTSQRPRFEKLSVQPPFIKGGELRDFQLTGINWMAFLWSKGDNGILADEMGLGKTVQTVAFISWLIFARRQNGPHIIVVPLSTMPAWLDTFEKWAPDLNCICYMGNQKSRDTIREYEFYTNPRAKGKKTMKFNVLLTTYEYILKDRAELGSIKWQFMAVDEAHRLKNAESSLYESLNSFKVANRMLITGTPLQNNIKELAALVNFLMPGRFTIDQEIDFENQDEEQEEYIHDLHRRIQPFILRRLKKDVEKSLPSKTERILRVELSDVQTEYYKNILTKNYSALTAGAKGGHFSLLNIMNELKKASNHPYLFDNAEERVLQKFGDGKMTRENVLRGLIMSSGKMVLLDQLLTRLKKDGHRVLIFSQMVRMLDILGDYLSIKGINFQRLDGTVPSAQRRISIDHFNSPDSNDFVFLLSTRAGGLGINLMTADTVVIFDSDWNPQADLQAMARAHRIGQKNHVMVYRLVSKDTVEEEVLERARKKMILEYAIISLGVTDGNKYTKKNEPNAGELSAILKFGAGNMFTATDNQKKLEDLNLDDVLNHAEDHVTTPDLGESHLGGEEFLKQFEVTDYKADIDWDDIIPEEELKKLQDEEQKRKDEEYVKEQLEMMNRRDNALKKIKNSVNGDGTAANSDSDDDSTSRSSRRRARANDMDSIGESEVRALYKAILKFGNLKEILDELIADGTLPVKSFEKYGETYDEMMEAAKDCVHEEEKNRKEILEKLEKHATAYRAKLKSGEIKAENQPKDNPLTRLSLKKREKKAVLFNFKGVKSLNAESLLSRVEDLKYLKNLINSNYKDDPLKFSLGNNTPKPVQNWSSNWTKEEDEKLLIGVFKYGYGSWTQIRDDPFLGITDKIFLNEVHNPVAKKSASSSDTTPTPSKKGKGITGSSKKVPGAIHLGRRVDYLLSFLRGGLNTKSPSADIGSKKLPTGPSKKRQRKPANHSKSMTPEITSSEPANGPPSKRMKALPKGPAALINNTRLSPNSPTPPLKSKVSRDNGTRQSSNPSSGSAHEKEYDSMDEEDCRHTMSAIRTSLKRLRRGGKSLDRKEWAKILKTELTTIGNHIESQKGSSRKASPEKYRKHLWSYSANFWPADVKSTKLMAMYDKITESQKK
# Protein translocase subunit SecA (Escherichia coli (strain K12)), sequence (P10408 whole entry): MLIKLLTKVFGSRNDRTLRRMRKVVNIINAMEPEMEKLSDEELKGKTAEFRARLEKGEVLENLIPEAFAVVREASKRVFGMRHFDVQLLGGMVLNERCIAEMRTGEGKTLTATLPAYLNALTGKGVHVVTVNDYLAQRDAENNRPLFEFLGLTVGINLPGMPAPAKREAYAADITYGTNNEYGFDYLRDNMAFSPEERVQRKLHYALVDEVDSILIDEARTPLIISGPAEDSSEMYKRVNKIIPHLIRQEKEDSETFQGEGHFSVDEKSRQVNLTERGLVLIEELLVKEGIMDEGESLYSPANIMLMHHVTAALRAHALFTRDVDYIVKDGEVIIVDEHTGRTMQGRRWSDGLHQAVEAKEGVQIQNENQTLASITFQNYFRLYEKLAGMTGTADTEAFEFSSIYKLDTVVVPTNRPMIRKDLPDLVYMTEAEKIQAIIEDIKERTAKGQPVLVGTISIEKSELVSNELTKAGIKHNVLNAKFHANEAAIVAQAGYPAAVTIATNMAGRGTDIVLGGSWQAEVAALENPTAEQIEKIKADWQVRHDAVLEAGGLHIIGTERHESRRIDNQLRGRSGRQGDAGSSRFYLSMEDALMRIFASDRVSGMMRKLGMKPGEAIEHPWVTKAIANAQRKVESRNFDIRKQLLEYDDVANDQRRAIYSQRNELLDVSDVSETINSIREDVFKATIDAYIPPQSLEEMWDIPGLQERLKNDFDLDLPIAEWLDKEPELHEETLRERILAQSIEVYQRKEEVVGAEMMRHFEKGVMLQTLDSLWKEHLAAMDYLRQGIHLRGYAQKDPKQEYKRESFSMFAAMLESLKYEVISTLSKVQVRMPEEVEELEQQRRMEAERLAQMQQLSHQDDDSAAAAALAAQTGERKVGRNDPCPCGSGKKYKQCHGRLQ
# Sialic acid-binding Ig-like lectin 9 (Homo sapiens), sequence (Q9Y336 whole entry): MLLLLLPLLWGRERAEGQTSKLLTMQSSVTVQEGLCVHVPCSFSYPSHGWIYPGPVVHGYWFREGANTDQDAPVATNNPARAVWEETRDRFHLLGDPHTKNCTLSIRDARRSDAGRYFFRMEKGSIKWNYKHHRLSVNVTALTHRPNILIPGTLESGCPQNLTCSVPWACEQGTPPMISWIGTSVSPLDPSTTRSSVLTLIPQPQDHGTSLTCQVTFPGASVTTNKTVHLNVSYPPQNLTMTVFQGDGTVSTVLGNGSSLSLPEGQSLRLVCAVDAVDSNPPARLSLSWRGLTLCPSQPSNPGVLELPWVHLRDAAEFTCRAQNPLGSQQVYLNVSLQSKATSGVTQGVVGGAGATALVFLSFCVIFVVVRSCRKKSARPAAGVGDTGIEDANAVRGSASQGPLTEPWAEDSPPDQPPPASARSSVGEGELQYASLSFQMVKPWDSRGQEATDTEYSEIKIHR
Compound,Percent Effect [1] [%],Percent Effect [2] [%],Percent Effect [3] [%],Percent Effect [4] [%],Percent Effect [5] [%],Percent Effect [6] [%],Percent Effect [7] [%],Percent Effect [8] [%],Percent Effect [9] [%],Percent Effect [10] [%],Percent Effect [11] [%]
COc1cc(NC(=O)c2ccccc2F)c(C(=O)N(C)C)cc1OC,1.19,5.2,0.986,2.38,-7.96,-8.28,18.8,-4.11,3.23,11.1,-2.46
CC1c2ncc(Cn3cncn3)n2CCN1C1CCOCC1 (stereo not drawn),-4.22,-2.67,-5.46,-3.4,-4.83,-54.3,9.91,2.92,2.08,-12.5,-5.31
Cc1ccc(OCCC(=O)NC2CCc3nccn3C2)cc1 (stereo not drawn),-6,0,7.39,1.52,-1.07,-13,17.6,-12.9,5.32,13,-2.38
COc1ccccc1OCC(=O)NCC(O)(c1ccccc1)C1CC1 (stereo not drawn),-4.08,13.7,-8.54,17,2.74,0.909,14,7.48,8.6,15,-5.98
Cc1ccc(-c2csc(N)c2C#N)cc1,-0.493,6.67,-1.04,11.3,-3.34,-4.05,13.1,28,-6.35,-12.8,2.72
CCN(Cc1nc(C(C)C)no1)Cc1cccs1,-3.02,7.79,-1.84,6.48,5.8,1.38,12,6.22,1.07,-1.24,-5.13
CCc1nnsc1C(=O)N1CCCN(Cc2nccn2C)CC1,-2.29,-96.1,4.85,9.93,3.04,0.632,2.18,3.59,1.91,-2.35,-8.53
Cc1[nH]ccc1C(=O)Nc1cccc(CN2CCC(O)CC2)c1,0.333,10.5,-2.05,-6.23,-5.36,-2.37,16.2,8.85,1.06,10.4,-3.89
